PubChem BioAssay AID504329 (Southern Research Specialized Biocontainment Screening …, 2011)
Several values for one entry are separate records, joined by “and”; a condition that tells them apart may be missing. Equal values may be shown once. About 1,000 (0.29%) of roughly 340,000 compounds were called active. A selection follows. Potency and affinity values are given separately. Unmarked numbers belong to inactive results. Rule as the data show it: inconclusive = inhibition above about 27% without an active follow-up result; inactive = below that.

test: NS1A inhibition, H1N1 influenza, cell based functional assay (AID 504329); settings: percent inhibition, at 12.5 µM, hits give high values

Row | Compound | inhibition
1 | COCCCNC(=O)c1ccc2c3c(onc13)-c1ccccc1C2=O | 17.2%
2 | COC(CNC(=O)c1coc2nc3ccccc3nc12)OC | 17%
3 | CCOC(=O)N1CCN(C(=O)c2cn(CC)c3ccc(S(=O)(=O)N4CCC(C)CC4)cc3c2=O)CC1 | -9.88%
4 | CCOc1ccc(C(=O)N/N=C(\c2ccccc2)c2ccccn2)cc1 | -0.16%
5 | O=C(NN=C(c1ccccc1)c1ccccn1)c1ccccc1 | -14.3%
6 | CCc1ccc(NC(=S)N(Cc2ccccc2)Cc2ccccn2)cc1 | 11.1%
7 | C/C(CC(=O)Nc1ccccn1)=N\NC(=O)c1cnccn1 | -7.52%
8 | O=C(CCc1nnc(COc2ccccc2)o1)NCCc1cccs1 | -7.18%
9 | FC(F)(F)c1ccc(Cl)c(-n2c(-c3cc(C4CC4)[nH]n3)n[nH]c2=S)c1 | 8.02%
10 | CC(CC(=O)OCC(=O)NC1CCS(=O)(=O)C1)c1ccccc1 (stereo not drawn) | 4%
11 | CC(=O)N(Cc1cccs1)Cc1cc2ccc(C)c(C)c2nc1Cl | -4.22%
12 | Cc1nc(Nc2nc3ccccc3o2)nc(C)c1C | 5%
13 | Cc1cc(C)nc(Nc2nc3ccccc3o2)n1 | -16.8%
14 | Cc1ccc2oc(Nc3nc(C)cc(C)n3)nc2c1 | -7.76%
15 | Cc1ccc2oc(Nc3nc(C)c(C)c(C)n3)nc2c1 | -16.7%
16 | CCCSc1nc2cc(C)c(C)cc2n1CC(C)O (stereo not drawn) | -12.9%
17 | Cc1ccc(C(=O)Nc2cccc(C(F)(F)F)c2)cc1NC(=O)c1c[nH]c2cc(C(F)(F)F)ccc2c1=O | -5.49%
18 | CC(C)N(C(=O)CN1C(=O)NC2(CCCCCC2)C1=O)C(C)C | -2.18%
19 | Cc1cccc(C)c1NC(=O)c1sccc1SCC#N | -4.84%
20 | CC[n+]1c(-c2ccccc2)c2cc(N)ccc2c2ccc(N)cc21 | 7.81%
21 | C[n+]1c2cc(N)ccc2cc2ccc(N)cc21 | -0.44% and -3.15%
22 | Cc1ccc2c(c1)c1c3n2CCN(C(=O)CCl)C3CCC1 (stereo not drawn) | 1.19%
23 | Cc1ccc2c(c1)c1c3n2CCN(C(=O)CN2CCN(C)CC2)C3CCC1 (stereo not drawn) | 7.29%
24 | COc1ccc(Nc2nc(N)nc(CSC(=S)N3CCN(C)CC3)n2)cc1 | -7.34%
25 | CN(C)c1ccc(C2Nc3cccc4cccc(c34)N2)cc1 | 1.96%
26 | CN(C)c1cccc2cccc(N(C)C)c12 | 11.8%
27 | Cc1ccc(N=Nc2ccc(O)cc2)c(Br)c1 | 10.2%
28 | CN(C)c1ccc(N=Nc2ccc(S(N)(=O)=O)cc2)cc1 | 12.4%
